Source: PubChem (several laboratories)
Hits are enriched below; roughly 4.6% of the tested compounds scored in any of these assays.
AHR act: activates the human aryl hydrocarbon receptor | P35869 | AHR-responsive luciferase reporter cells, luminescence | activation, % at 5 µM | 2.5% of 320,000 active | AID 2796; in the data active = activation above about 47%;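 also: 0% = vehicle wells and 100% = reference agonist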
Target sequence (P35869 whole entry, looked up): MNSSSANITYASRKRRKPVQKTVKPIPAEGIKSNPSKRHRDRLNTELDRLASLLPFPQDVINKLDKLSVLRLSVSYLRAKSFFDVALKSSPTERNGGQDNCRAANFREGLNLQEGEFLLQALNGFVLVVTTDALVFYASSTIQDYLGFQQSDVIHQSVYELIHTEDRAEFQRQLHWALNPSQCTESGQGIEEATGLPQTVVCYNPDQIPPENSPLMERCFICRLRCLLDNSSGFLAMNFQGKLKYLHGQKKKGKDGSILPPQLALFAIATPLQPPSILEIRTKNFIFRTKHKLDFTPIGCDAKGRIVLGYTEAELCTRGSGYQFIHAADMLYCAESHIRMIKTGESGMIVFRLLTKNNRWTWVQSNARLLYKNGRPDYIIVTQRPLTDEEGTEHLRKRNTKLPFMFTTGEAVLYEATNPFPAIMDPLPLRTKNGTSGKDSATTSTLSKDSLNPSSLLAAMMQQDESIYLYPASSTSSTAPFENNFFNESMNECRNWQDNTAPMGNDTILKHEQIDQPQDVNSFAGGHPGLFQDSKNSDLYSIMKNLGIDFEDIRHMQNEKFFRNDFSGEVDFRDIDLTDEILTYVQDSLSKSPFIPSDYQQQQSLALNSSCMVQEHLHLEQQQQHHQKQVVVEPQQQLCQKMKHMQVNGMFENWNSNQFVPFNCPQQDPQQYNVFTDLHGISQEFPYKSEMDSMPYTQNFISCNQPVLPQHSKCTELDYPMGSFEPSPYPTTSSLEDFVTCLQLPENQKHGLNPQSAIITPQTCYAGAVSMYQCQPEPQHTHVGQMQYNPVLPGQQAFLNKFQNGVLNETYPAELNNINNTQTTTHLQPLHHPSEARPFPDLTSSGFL
HSF1 inhib: HSF1 inhibition | NIH3T3-HGL HSE-luciferase, MG132-induced, luminescence 8 h; active compounds read low | 0.77% of 300,000 active | activity change, negative = inhibition, % at 7.5 µM (by protocol);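 active = more than half of replicate wells show activity change below -50%, luminescence cut by over half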;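 also: luciferase reports HSF-1 transcriptional activity via heat shock element; 0% = median of DMSO wells and -100% = zero luminescence signal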
HSF1 activator: increases HSF-1 driven luciferase reporter signal. NIH3T3-HGL HSF-1 luciferase reporter, MG132, 8 h; 100% = twice DMSO control signal. activation, % at 9 µM. 1.7% of 300,000 active;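 active = mean replicate activation of at least 50% with a set share of replicates each reaching 50%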;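 also: 0% = median of the neutral control wells and 100% = twice that signal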
FXN GAA850 act: activators of GAA850 frataxin (FXN) promoter; activation, % at 6 µM; HEK293 lucGAA850 FXN promoter luciferase reporter, 24 h; percent of 10 µM SAHA response; 0.56% of 360,000 active;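 active = activation above the average of all compounds screened plus 3 SD, cutoff fixed separately per campaign, cut at about 7.5% in these data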;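 also: 0% = DMSO wells and 100% = 10 µM SAHA wells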
Numbers without * were called inactive; ? = inconclusive; . = no result shown.

SMILES	AHR act	HSF1 inhib	HSF1 activator	FXN GAA850 act
CCOc1ccc(N=CC2=C(O)CC(C)(C)CC2=O)cc1	7	2	22	-2
CC(C)(C)c1cc(=O)[nH]c(SCc2ccccc2Cl)n1	14	-3	2	0
COc1ccc(/C=N/NC(=O)CCn2c3ccccc3c3ccccc32)cc1OC	69*	2	-5	2
O=C(NC1CC1)c1cccc(NC(=O)c2cnn(-c3ccccc3)n2)c1	59*	.	.	-2
CCOC(=O)c1c(C)n(C)c2ccc(OC)c(NC(=O)CCN3CCC(Cc4ccccc4)CC3)c12	66*	1	14	0
COc1ccc(CC(=O)N2CCC3(CC2)NCCc2[nH]cnc23)cc1	0	-5	-2	-1
N#Cc1cccnc1Nc1cccc(Cl)c1	77*	5	-8	3
CC(C)(C)c1nc(SCC(=O)c2ccccc2)c2ccccc2n1	-2	-7	6	2
Cc1nccn1CCc1nc(N)nc(N)n1	1	-4	4	1
O=C(Nc1cccc2ncccc12)c1ccc(-c2ccc(Br)cc2)o1	53*	9	6	-4
COc1cc(C(=S)N2CCCCC2)ccc1OCC(=O)Nc1ccc(F)cc1	0	-3	-7	-2
COc1ccc(-c2cc(C(F)(F)F)nc(S(=O)(=O)CCC(=O)N3CCOCC3)n2)cc1	6	79	106*	2
O=C1C(=C2SCCCS2)CC/C1=C\c1ccc(F)cc1	-3	-75*	-78	-9
O=C(Nc1nc2ccc(Cl)cc2s1)c1ccc(N2CCCCC2)c([N+](=O)[O-])c1	-1	-3	0	2
COc1cc(-c2noc(C)c2C#Cc2nccn2C)cc(OC)c1OC	66*	2	5	-2
O=c1oc2ccccc2c(Nc2cccc(O)c2)c1[N+](=O)[O-]	4	0	5	1
O=C(CCCNC(=O)c1ccc(Cl)cc1)Nc1cccc(S(=O)(=O)N2CCCCC2)c1	0	.	.	0
CCn1c(S(=O)(=O)O)nc2ccccc21	4	-69*	-77	1
CC(=O)Nc1ccc(S(=O)(=O)Nc2nc3ccccc3nc2Nc2cccc(O)c2)cc1	3	-2	8	-1
COc1ccc2oc(=O)c(-c3nc4ccccc4o3)cc2c1	22	3	1	6
Cc1ccc(CC(NC(=O)c2ccccc2)C(=O)NC(C)C(=O)O)cc1 (stereo unspecified)	-2	-6	-20	4
COc1ccc(NC(=O)N(Cc2ccc3c(c2)OCO3)C2CC(=O)N(c3ccc(OC)cc3)C2=O)cc1 (stereo unspecified)	-3	-1	-17	-4
O=C(Nc1cc(C(F)(F)F)ccc1-n1cncn1)c1cn2ccccc2n1	78*	.	.	2
CCN(CCCNS(=O)(=O)c1ccc2c(c1)CCN2C(C)=O)c1cccc(C)c1	3	44	69*	-3
COc1ccccc1NC(=O)Cn1c(=O)c(N(C)C)c(N)n(C)c1=O	3	-71*	-76	2
SMILES	AHR act	HSF1 inhib	HSF1 activator	FXN GAA850 act
COc1ccc(Cn2nnnc2C(c2ccc(N(C)C)cc2)N2CCC(C)CC2)cc1 (stereo unspecified)	2	8	16	4
COc1ncccc1-c1cnc2cccnn12	.	.	.	0
[S-]c1nnc(-c2ccc(Br)cc2)n1-c1ccccc1.[Zn+2]	-2	-4	0	1
COCCn1c(COc2ccc(C)cc2)nc2ccccc21	7	41	46	4
O=C(Nc1ccc(F)cc1F)c1cc(-c2ccco2)nc2ccccc12	45	13	23	-1
O=C(Nc1nc2ccccc2s1)c1cc2c(s1)-c1ccccc1OC2	12	16	32	2
Cc1onc(-c2ccccc2Cl)c1C(=O)Nc1ccc(OCC(=O)N2CCOCC2)cc1	-3	-85*	-87	0
O=C(CNC(=O)c1ccc2c(c1)OCO2)NCc1cccs1	5	.	.	2
CCC(C)(C)NC(=O)C(c1cccc(OC)c1OC)N(Cc1ccc(OC)cc1)C(=O)CCC(=O)Nc1cc(C)on1 (stereo unspecified)	-3	28	60*	-1
CCOC(=O)Nc1ccc2c(c1)N(C(=O)CN(C)C)c1ccccc1S2	.	.	.	-2
CCO/N=C/C(=O)Nc1ccc(F)cc1F	-5	0	-14	2
O=C(NCCOc1ccccc1F)c1cccc(S(=O)(=O)N2CCN(c3ccccc3)CC2)c1	3	11	20	-1
CC(=O)Nc1ccc(C(=O)OCc2ccc(Cl)c(Cl)c2)cc1	2	22	57*	1
O=C(c1ccc(-c2ccccc2Cl)o1)N1CCN(c2ccccc2O)CC1	16	7	3	4
Cc1ccc(C(=O)Nc2cccc(C(F)(F)F)c2)cc1Nc1ccccn1	50*	-14	-29	3
CCCCC(=O)Nc1nc2c(s1)COc1ccccc1-2	49*	11	-3	1
ON=C1c2ccccc2-c2ccc(Br)cc21	.	.	.	1
NC(CCc1ccccc1)c1csc(NC(=O)Nc2cccc(Cl)c2)n1 (stereo unspecified)	.	.	.	3
C/C=C/c1ccc(OCC(=O)Nc2ccc(OC)c(OC)c2)c(OC)c1	1	-69*	-74	-3
CCn1c2ccccc2c2nc3ccccc3nc21	90*	12	37	9.3*
COc1ccccc1N1CCN(/N=C/C=C\c2ccccc2[N+](=O)[O-])CC1	0	9	31	4
C=CCn1c(-c2cc(-c3ccccc3)sc2N)n[nH]c1=S	9	146	174*	4
Cc1oc(-c2ccoc2)nc1CN(CC1CCC(=O)N1)C(C)C (stereo unspecified)	0	19	72*	0
Cc1[nH]c2ccccc2c1N=Nc1ccccc1F	51*	6	19	2
O=C(/C=C/c1ccc2c(c1)OCO2)N1CCOCC1	55*	8	-11	2
SMILES	AHR act	HSF1 inhib	HSF1 activator	FXN GAA850 act
CC(=O)CCC1CC(c2ccc(Cl)cc2)=NO1 (stereo unspecified)	-4	20	38	0
CSCCC(NS(=O)(=O)c1cccs1)C(=O)NCc1ccc(C)cc1 (stereo unspecified)	-2	-7	-17	-2
CC(/C=N/NC(=O)c1cccs1)=C\c1ccccc1	0	28	43	4
CCC(O)(CC)C(=O)N/N=C/c1cc(Br)cc(Br)c1O	2	-4	-8	-3
Nc1sc(-c2ccccc2)cc1-c1n[nH]c(=S)n1C1CCCCC1	2	72	84*	-3
Cc1ccc(O)c(-c2cc(-c3cccc(Br)c3)n[nH]2)c1	70*	44	67*	1
CCNc1ccc(C(=O)OCC(=O)Nc2cc(C)on2)cc1[N+](=O)[O-]	0	.	.	0
CNC(=O)c1c(Cl)cnn1-c1ccc(C)cc1	24	14	?	5
CNC(=S)NNC(=O)c1sc(-c2cc(C)on2)nc1C	74*	3	45	0
CCOC(=O)C1C(=O)OC(C)(C)C1C(C)C(=O)c1ccc(C)cc1C (stereo unspecified)	-1	15	56*	2
CN1C(=O)/C(=C/c2cn(CC(=O)NCc3ccco3)c3ccccc23)NC1=S	58*	1	17	.
O=C(NC(C(=O)c1ccccc1)N1CCCCC1)c1ccccc1 (stereo unspecified)	-1	31	82*	3
